Only some compounds are listed: those with a hit (about 3.1% of all), similar ones and a draw of the others.
HSF1 activator = increases HSF-1 driven luciferase reporter signal. AID 504408. activation, % at 9 µM. NIH3T3-HGL HSF-1 luciferase reporter, MG132, 8 h; 100% = twice DMSO control signal. 1.7% of 300,000 active;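 active = mean replicate activation of at least 50% with a set share of replicates each reaching 50%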
HSP90 inh = HSP90 refolding inhibition in rabbit reticulocyte lysate | luciferase refolding luminescence, 3 h | inhibition, % at 5.6 µM | 0.91% of 290,000 active;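 active = inhibition above the screen-wide mean plus 3 SD, computed separately per campaign, cut at about 16% in these data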;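 note: inhibitors lower the luminescence because luciferase stays unfolded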
HIF activator = HIF pathway transcriptional activation | U2OS HRE-luciferase reporter, luminescence; normalized: DMSO 0%, desferrioxamine 100% | activation, % at 7.5 µM (by protocol) | 0.32% of 300,000 active | AID 1910;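 active = mean activation of at least 10% of the iron chelator positive control signal, with at least half of replicates also reaching 10%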
ARNT TACC3 PPI = ARNT/TACC3 interaction disruption; inhibition, % at 9.99 µM; AlphaScreen His-ARNT PAS-B/GST-TACC3 binding, luminescence; TACC3 fragment carries E629A point mutation; 0.66% of 390,000 active;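 active = mean inhibition of replicates at least 50% and at least half of replicates each reaching 50%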
HSF1 inh = HSF1 inhibition. NIH3T3-HGL HSE-luciferase, MG132-induced, luminescence 8 h; hits give low values. activity change, negative = inhibition, % at 7.5 µM (by protocol). 0.77% of 300,000 active. AID 2098;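 active = more than half of replicate wells show activity change below -50%, luminescence cut by over half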;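 note: luciferase reports HSF-1 transcriptional activity via heat shock element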
A number is an active result.

Results for COc1ccc(NC(=O)Nc2ccc3c(c2)CC(=O)N([C@H](C)CO)C[C@H](C)[C@@H](CN(C)C(=O)NC2CCCCC2)O3)cc1 ?
ARNT TACC3 PPI: inactive

Results for O=C(NCC1CC1)[C@@H]1[C@@H](CO)[C@@H]2Cn3c(ccc(-c4cccnc4)c3=O)[C@H]1N2C(=O)C1CC1 ?
ARNT TACC3 PPI: inactive

What do the screens show for `CN1CCN(C(=O)C[C@H]2C[C@@H]3c4cc(NC(=O)C5CCC5)ccc4O[C@@H]3[C@@H](CO)O2)CC1`?
ARNT TACC3 PPI: inactive

How did COc1ccc(-c2ccc3c(c2)[C@@H]2[C@@H](CCN2C(=O)C2CCOCC2)[C@@H](CO)N3C)cc1 do in these assays?
ARNT TACC3 PPI: inactive

What do the screens show for `CCOC(=O)c1sc(=NC(=O)c2ccccc2)n(C)c1C`?
HSF1 activator: 61; HSP90 inh: inactive; HIF activator: inactive; ARNT TACC3 PPI: inactive; HSF1 inh: inactive

What do the screens show for `CN1CCN(C(=O)C[C@@H]2CC[C@H](NC(=O)Cc3ccccn3)[C@@H](CO)O2)CC1`?
ARNT TACC3 PPI: inactive

What do the screens show for `CC(C)NC(=O)N(O)C1N(Cc2ccc3c(c2)OCO3)C(=S)SC1(C)C` (stereo not given)?
HSF1 activator: inactive; HSP90 inh: inactive; HIF activator: inactive; ARNT TACC3 PPI: inactive; HSF1 inh: -58

What do the screens show for `COc1nnc(-c2ccc(C(=O)N3C[C@@H]4C[C@H](C3)c3cccc(=O)n3C4)cc2)c2ccccc12`?
HSF1 activator: inactive; HSP90 inh: inactive; HIF activator: inactive; ARNT TACC3 PPI: inactive; HSF1 inh: -58

What do the screens show for `CC(=O)N(O)CCCCCNC(=O)CCC(=O)N(O)CCCCCNC(=O)CCC(=O)N(O)CCCCCN`?
HSF1 activator: inactive; HSP90 inh: inactive; HIF activator: 19; ARNT TACC3 PPI: inactive; HSF1 inh: inactive

How did CCN(C(=O)COC(=O)c1c2c(nc3ccccc13)/C(=C/c1ccccc1)CC(C)C2)C1CCS(=O)(=O)C1 (stereo not given) do in these assays?
HSF1 activator: 83.9; HSP90 inh: inactive; HIF activator: inactive; ARNT TACC3 PPI: inactive; HSF1 inh: inactive

How did C[C@H](CO)N1C[C@H](C)[C@H](CN(C)Cc2ccccc2)Oc2c(NS(=O)(=O)c3ccc(Cl)cc3)cccc2C1=O do in these assays?
ARNT TACC3 PPI: inactive

What do the screens show for `O=C(C[C@@H]1CC[C@H]2[C@@H](COC[C@@H](O)CN2S(=O)(=O)c2ccccc2)O1)NCCN1CCCCC1`?
ARNT TACC3 PPI: inactive

Results for Cc1cc(NS(=O)(=O)c2ccc(Nc3nc(-c4sc(N)nc4C)cs3)cc2)no1 ?
HSF1 activator: inactive; HSP90 inh: inactive; HIF activator: inactive; ARNT TACC3 PPI: 62; HSF1 inh: inactive

Results for COc1ccccc1CCNC(=O)C(=O)c1cn(CC(=O)N2CCCC2)c2ccccc12 ?
HSF1 activator: inactive; HSP90 inh: inactive; HIF activator: inactive; ARNT TACC3 PPI: inactive; HSF1 inh: inactive

Results for Clc1ccc(CN=C2Nc3ccccc3CS2)cc1 ?
HSF1 activator: 66; HSP90 inh: inactive; HIF activator: inactive; ARNT TACC3 PPI: inactive; HSF1 inh: inactive

What do the screens show for `CC(=O)/C=C1/C(=O)Nc2ccccc21`?
HSF1 activator: 187.1; HSP90 inh: inactive; HIF activator: inactive; ARNT TACC3 PPI: inactive; HSF1 inh: inactive

How did COc1ccc(N2CC(C(=O)N3CCN(c4ccccc4)CC3)CC2=O)cc1 (stereo not given) do in these assays?
HSF1 activator: inactive; HSP90 inh: inactive; HIF activator: inactive; ARNT TACC3 PPI: inactive; HSF1 inh: inactive

How did Cc1ccc(NC(=O)c2ccccc2)cc1 do in these assays?
HSF1 activator: inactive; HSP90 inh: inactive; HIF activator: inactive; ARNT TACC3 PPI: inactive; HSF1 inh: inactive

Results for COc1ccc(C#Cc2ccc([C@@H]3[C@@H](CO)N4CCCCN(S(=O)(=O)c5cn(C)cn5)C[C@@H]34)cc2)cc1 ?
ARNT TACC3 PPI: inactive

How did Cn1c(=O)oc2cc(S(=O)(=O)N3CCCCC3)ccc21 do in these assays?
HSF1 activator: 113; HSP90 inh: inactive; HIF activator: inactive; ARNT TACC3 PPI: inactive; HSF1 inh: inactive

Results for CC(=O)N/C(=N\c1nc(C)cc(C)n1)Nc1ccc2ccccc2c1 ?
HSF1 activator: inactive; HSP90 inh: inactive; HIF activator: inactive; ARNT TACC3 PPI: inactive; HSF1 inh: -50.7

What do the screens show for `COc1nc(-c2ccccc2)c2cc(Br)ccc2n1`?
HSF1 activator: inactive; HIF activator: inactive; ARNT TACC3 PPI: inactive; HSF1 inh: -68

How did CC(/C=N\NC(=O)c1cc(C)oc1C)=C\c1ccccc1 do in these assays?
HSF1 activator: inactive; HSP90 inh: inactive; HIF activator: inactive; HSF1 inh: -52

Screening results: PubChem, several laboratories
